The campaign covered roughly 360,000 compounds. About 11,000 (3.1%) were called active. No stated cut-off is given here; in the data, active means activity change below about -30%; inactive means the rest. The entries come from a sample that favours actives as a whole.
On the % scale 0 is the no-effect control and ±100 the full control effect.

Sequence of D(1A) dopamine receptor (Homo sapiens) (P21728 whole entry, looked up): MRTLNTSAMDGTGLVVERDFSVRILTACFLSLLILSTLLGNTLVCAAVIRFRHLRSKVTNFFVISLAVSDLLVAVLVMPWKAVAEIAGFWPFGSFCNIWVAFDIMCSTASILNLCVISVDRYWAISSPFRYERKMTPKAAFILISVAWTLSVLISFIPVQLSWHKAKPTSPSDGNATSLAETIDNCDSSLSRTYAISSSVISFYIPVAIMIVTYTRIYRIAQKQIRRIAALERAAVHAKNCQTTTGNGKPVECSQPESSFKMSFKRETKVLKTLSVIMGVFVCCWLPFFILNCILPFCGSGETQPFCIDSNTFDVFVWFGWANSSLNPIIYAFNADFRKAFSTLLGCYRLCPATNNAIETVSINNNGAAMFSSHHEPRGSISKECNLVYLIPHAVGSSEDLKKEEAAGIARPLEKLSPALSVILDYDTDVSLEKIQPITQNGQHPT

This assay has as its target D(1A) dopamine receptor (Homo sapiens) (UniProt P21728). In words: Antagonist of Human D 1 Dopamine Receptor: qHTS. As to conditions: HEK293 TREx D1 cells, calcium flux, dopamine EC80; at 10 µM; hits give low values. A digest of the protocol: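 HEK293 T-REx cells expressing inducible, force-coupled D1 receptor; no-wash Ca dye, 30–90 min RT. Cmpd → 180 s read at 1 Hz → EC80 DA → 180 s read.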
(Quantitative high-throughput screening tests each substance at several concentrations.)
Take `Cc1nc(SC(C)C)[nH]c(=O)c1Cc1ccccc1`: the activity change, negative = inhibition is -31.2% (active).

In the case of `COc1cc(NC(=O)c2ccccc2NS(=O)(=O)c2ccc(Cl)s2)cc(OC)c1`, the activity change, negative = inhibition was -11.8% (inactive).

In the case of `Cc1cc(C(=O)N/N=C/c2ccc(O)c([N+](=O)[O-])c2)c(C)n1-c1ccc(F)cc1`, the activity change, negative = inhibition is -30% (active).

With `O=C(NCc1ccco1)c1sc2cccc(F)c2c1Cl`, the activity change, negative = inhibition was -46.1% (active).

On to `COc1ccc(NC(=O)Nc2ccc3nsnc3c2)cc1`, for which the activity change, negative = inhibition is -36.6% (active).

For the molecule `CCOC(=O)C1CCN(c2csc3ccc(C)cc3c2=O)CC1`, the activity change, negative = inhibition was 6.24% (inactive).

Turning to `COc1cc(COCC(O)CN2CCN(Cc3ccc4c(c3)OCO4)CC2)cc(OC)c1OC` (centres undefined), the activity change, negative = inhibition is -31.1% (active).

Regarding `COc1cc(CN2CCN(Cc3ccc(C)cc3)CC2)c([N+](=O)[O-])cc1OC`, the activity change, negative = inhibition is 5.79% (inactive).

Turning to `Cc1nn(Cc2ccc(C(=O)N3N=C(C(F)F)CC3(O)C(F)F)cc2)c(C)c1[N+](=O)[O-]` (centres undefined), the activity change, negative = inhibition was -31.2% (active).

In the case of `O=C(c1ccco1)N1CCN(C(=O)C2CC(c3ccc(Cl)c(Cl)c3)=NO2)CC1` (centres undefined), the activity change, negative = inhibition is -36.7% (active).

On to `Cc1nc(N2CCOCC2)sc1C(=O)NN`, for which the activity change, negative = inhibition was 7.42% (inactive).

With `CC1CCN(C(=O)Cn2c(=O)n(-c3ccc(Cl)cc3)c(=O)c3c4c(sc32)CCC4)CC1`, the activity change, negative = inhibition was -0.901% (inactive).

As for `Cc1ccccc1OCc1ccc(-c2nc(C#N)c(N3CCCCC3)o2)o1`, the activity change, negative = inhibition is 2.09% (inactive).

As for `CC1=Nc2cc(C(=O)NCc3ccc(C)cc3)ccc2Sc2ccc(Cl)cc21`, the activity change, negative = inhibition was 4.46% (inactive).

On to `O=C(Oc1ccc(C(=S)N2CCOCC2)cc1)c1ccc(F)cc1`, for which the activity change, negative = inhibition was -12.9% (inactive).

Take `NS(=O)(=O)c1ccc(CCNC(=O)CCCCCn2c(=O)[nH]c3ccccc3c2=O)cc1`: the activity change, negative = inhibition is 5.32% (inactive).

Turning to `Cc1ccc(NC(=O)CCNS(=O)(=O)c2ccc3c(c2)oc(=O)n3C)cc1C`, the activity change, negative = inhibition was -0.228% (inactive).

With `CC(=O)c1ccc(NC(=O)C2CC(=O)Nc3nc4ccccc4n32)cc1` (centres undefined), the activity change, negative = inhibition is -16% (inactive).

`COc1ccc(/C=C/c2nc(C#N)c(NCc3ccc(F)cc3)o2)cc1OC`: the activity change, negative = inhibition is -16% (inactive).

As to `CN(CC1CCCO1)S(=O)(=O)c1ccc(C(=O)Nc2ccc(F)cc2)cc1` (centres undefined), the activity change, negative = inhibition was -41.6% (active).

For `Fc1cccc(-n2ncc3c2ncn2nc(-c4ccccc4Cl)nc32)c1`, the activity change, negative = inhibition was -8.03% (inactive).

Turning to `CCN(c1ccc(Cl)cc1)S(=O)(=O)c1nnc(NC(=O)c2ccco2)s1`, the activity change, negative = inhibition is -1.57% (inactive).

As for `COC(=O)c1ccccc1NC(=O)CSc1nnnn1C`, the activity change, negative = inhibition was -7.79% (inactive).

Take `Cc1ccc(NC(=O)CSc2nc3c([nH]c4ccccc43)c(=O)n2-c2ccccc2)c(C)c1`: the activity change, negative = inhibition is -35.7% (active).

Consider `COc1cccc(NC(=O)CSc2cc(=O)n(C)c3ccc(Cl)cc23)c1`, for which the activity change, negative = inhibition is -17.9% (inactive).

Regarding `Cc1nnc(NC(=O)C(c2ccccc2)c2ccccc2)s1`, the activity change, negative = inhibition was 0.172% (inactive).

As for `CCOc1ccccc1CNCc1c(C(=O)O)c(C)n(Cc2ccc(C)cc2)c1C`, the activity change, negative = inhibition was 0.5% (inactive).

With `Cc1cccc(NC(=O)Cn2nc(-c3ccc(Cl)cc3)c3ccccc3c2=O)c1`, the activity change, negative = inhibition is 6.9% (inactive).

On to `Cc1ccc(Cn2ncc3c4sc(C)cc4n(C)c3c2=O)c(C)c1`, for which the activity change, negative = inhibition is 7.1% (inactive).

As to `COc1ccc(OCCNC(=O)c2cc(C3CC3)nc3c2cnn3C(C)C)cc1`, the activity change, negative = inhibition is -8.1% (inactive).

As for `O=C(NCCc1csc(-c2ccc(C(F)(F)F)cc2)n1)C(=O)Nc1ccc(F)c(Cl)c1`, the activity change, negative = inhibition is -0.398% (inactive).

As to `COc1ccccc1-c1cc(C(F)(F)F)nc(S(=O)(=O)CCCC(=O)Nc2ccc(F)cc2F)n1`, the activity change, negative = inhibition was -9.9% (inactive).

Consider `CCc1nc2cccnc2n1-c1ccc(CC(=O)Nc2c(C)cccc2C)cc1`, for which the activity change, negative = inhibition was 0.844% (inactive).

As for `Cc1ccc(S(=O)(=O)N2CC(=O)Nc3ccccc32)cc1C`, the activity change, negative = inhibition is 7.51% (inactive).

Turning to `NS(=O)(=O)c1ccc2nc(NC(=O)CS(=O)(=O)c3ccc(F)cc3)sc2c1`, the activity change, negative = inhibition was 3.05% (inactive).

`CCC(=O)N(CCc1ccccc1)Cc1cc2cc(C)ccc2[nH]c1=O`: the activity change, negative = inhibition was 13.5% (inactive).

As to `COc1cccc(NC(=O)CC2C(=O)NCCN2C(=S)Nc2ccc(F)cc2)c1` (centres undefined), the activity change, negative = inhibition was -8.91% (inactive).

With `COc1cc(NC(=O)c2ccc(-c3csc(C)n3)cc2)c(OC)cc1Cl`, the activity change, negative = inhibition is -3.88% (inactive).

Turning to `Cc1ccccc1C(=O)Nc1cc(C)c(O)c(-c2nc3ccccc3o2)c1`, the activity change, negative = inhibition is 5.18% (inactive).

In the case of `Cc1nc(C)c(-c2csc(NCCc3ccccc3)n2)s1`, the activity change, negative = inhibition was -71% (active).

Regarding `Cc1cc(=O)c2cc(C(=O)Nc3cccc(C)c3C)ccc2[nH]1`, the activity change, negative = inhibition was -7.41% (inactive).

As for `O=C(COc1ccc(Cl)cc1)Nc1ccccc1OCc1cc(=O)n2ccccc2n1`, the activity change, negative = inhibition is 0.395% (inactive).

In the case of `CC(C)(C)CC(=O)Nc1nnc(SCC(=O)NCc2cccs2)s1`, the activity change, negative = inhibition is 3.61% (inactive).

Regarding `Cc1ccc(Cl)cc1NC(=O)CCC(=O)N1CC(C)Sc2ccccc21` (centres undefined), the activity change, negative = inhibition was 0.985% (inactive).

On to `Nc1c(C(=O)c2cccs2)sc2nsc(SCCN3CCCCC3)c12`, for which the activity change, negative = inhibition is -42.4% (active).

Take `CC(=O)NNC1=Nc2ccccc2N(C)C(C)C1` (centres undefined): the activity change, negative = inhibition is 3.33% (inactive).

Consider `COc1ccc(/C=C/C(=O)Nc2c(C)nn(C)c2C)cc1COc1ccc(Br)cc1`, for which the activity change, negative = inhibition was 9.14% (inactive).

Take `S=C(NCCc1ccccc1)NCC1CCCO1` (centres undefined): the activity change, negative = inhibition was 5.26% (inactive).

With `CCOC(=O)N1CCN(c2c(NCCN3CCN(c4ccccc4F)CC3)c(=O)c2=O)CC1`, the activity change, negative = inhibition is -21.9% (inactive).

For the molecule `CC1CCN(c2ccc(S(=O)(=O)Nc3cc(C(=O)O)cc(C(=O)O)c3)cc2[N+](=O)[O-])CC1`, the activity change, negative = inhibition was 21.6% (inactive).

Turning to `Cc1oc(-c2ccccc2F)nc1CN1CCC(C(=O)NCCc2ccc(Cl)cc2)CC1`, the activity change, negative = inhibition is -10.2% (inactive).

In the case of `Cc1ccc(CCn2c3c(c4ccccc42)CN(C)CC3)cn1`, the activity change, negative = inhibition is -37.8% (active).

For `CCOC(=O)[C@@H]1[C@H]2COc3cc(OC)ccc3[C@@H]2N2C(=O)N(c3cccc(C)c3)C(=O)[C@@]12C`, the activity change, negative = inhibition was -0.419% (inactive).

Regarding `Cc1cccc2c1-c1sc(C(=O)NCCCN3CCc4ccccc4C3)cc1CO2`, the activity change, negative = inhibition is -31.8% (active).

On to `Cc1ccc(OCCSc2nc(-c3cccs3)nc3cc(=O)[nH]n23)cc1Cl`, for which the activity change, negative = inhibition was -20.2% (inactive).

In the case of `COc1cc(CN(CC2CCCO2)C(=O)c2ccccc2F)cc(OC)c1OC` (centres undefined), the activity change, negative = inhibition is -5.27% (inactive).

For `CC(C)C(=O)Nc1cccc(C(=O)Nc2ccc3c(c2)OCO3)c1`, the activity change, negative = inhibition is -43.1% (active).

For the molecule `Fc1ccc(-c2nn(-c3ccccc3Cl)c3c2cnc2ccccc23)cc1`, the activity change, negative = inhibition is 15% (inactive).

In the case of `COc1cccc(NC(C)=[N+](C)CCNS(=O)(=O)c2ccc(Cl)cc2)c1`, the activity change, negative = inhibition is -6.9% (inactive).

Consider `CCOC(=O)c1cc2c(=O)n3ccccc3nc2n(CC2CCCO2)c1=NC(=O)c1ccccc1F` (centres undefined), for which the activity change, negative = inhibition is 7.85% (inactive).

In the case of `CCCn1c2ccccc2c2cnn(CC(=O)N(C)c3ccccc3CC)c(=O)c21`, the activity change, negative = inhibition is -1.54% (inactive).

For the molecule `COC(=O)C1=CN(Cc2ccc(OC)cc2)C=C(C(=O)OC)C1c1ccc(O)c(OC)c1`, the activity change, negative = inhibition is 11.1% (inactive).

As to `Cc1ccc(OCC(=O)OC(C)CN(C)Cc2ccccc2)cc1` (centres undefined), the activity change, negative = inhibition was -3.69% (inactive).

As to `Cc1ccc(CN2CCC(n3nccc3NC(=O)CCCc3ccccc3)CC2)o1`, the activity change, negative = inhibition is 3.11% (inactive).

In the case of `O=C(COC(=O)c1cccc(Cl)c1)Nc1ccc2[nH]c(=O)[nH]c2c1`, the activity change, negative = inhibition is 2.99% (inactive).

Take `CC(=O)Nc1cccc(C(=O)OCC(=O)c2ccc3c(c2)OCO3)c1`: the activity change, negative = inhibition is -0.144% (inactive).

Take `O=c1oc(-c2ccco2)nc2sc3c(c12)CCCCC3`: the activity change, negative = inhibition is -12.2% (inactive).

Take `COc1cccc(C(=O)Nc2ccc(-c3cc(C(F)(F)F)nn3-c3ccccc3)cc2)c1`: the activity change, negative = inhibition is -9.33% (inactive).

As to `CC1CCN(S(=O)(=O)c2ccc3ncn(CC(=O)N(C)C4CCCCC4)c(=O)c3c2)CC1`, the activity change, negative = inhibition was -7.06% (inactive).

`COc1ccc(N(C)S(=O)(=O)c2ccc3c(c2)CC(C)N3C(=O)C2CC2)c(OC)c1` (centres undefined): the activity change, negative = inhibition is -41.8% (active).

Consider `NS(=O)(=O)c1ccc2nc(NC(=O)COc3ccccc3)sc2c1`, for which the activity change, negative = inhibition was -38.3% (active).

On to `Cc1cccc(N2CCN(C(=O)c3cc4c(=O)oc5ccccc5c4s3)CC2C)c1` (centres undefined), for which the activity change, negative = inhibition is -15.4% (inactive).

`C#CCOCCOCCOCCNc1nc(N2CCN(C(=O)CCCCCCCCCCNC(=O)[C@H]([C@@H](C)CC)n3cc(CCCCN=C(N)N)nn3)CC2)nc(N2CCN(C(=O)CCCCCCCCCCNC(=O)[C@H](CO)n3cc(CCCSC)nn3)CC2)n1`: the activity change, negative = inhibition is 6.53% (inactive).

For `COc1ccc2[nH]c3c(c2c1)CCN(C(=O)CCC1CCCC1)C3c1ccc(F)cc1` (centres undefined), the activity change, negative = inhibition is -3.48% (inactive).

For the molecule `O=C(CSc1oc(-c2ccco2)nc1S(=O)(=O)c1ccccc1)c1ccc(Cl)cc1`, the activity change, negative = inhibition is -17.4% (inactive).

Turning to `O=C(c1ccc(F)cc1)n1cc(C(=S)N2CCOCC2)c2ccccc21`, the activity change, negative = inhibition was -30.2% (active).

As for `Cc1ccc(S(=O)(=O)N(CC(=O)NCc2ccco2)c2ccccc2C)cc1`, the activity change, negative = inhibition is -44.4% (active).

Take `CCC(=O)Nc1c(S(=O)(=O)c2ccccc2)c2nc3ccccc3nc2n1Cc1ccccc1`: the activity change, negative = inhibition is -7.1% (inactive).

Regarding `Cc1ccc(C(=O)N/C(=C/c2cccs2)C(=O)N2CCCCC2)cc1`, the activity change, negative = inhibition was -1.28% (inactive).

Turning to `CCc1ccc(NC(=O)c2nn(-c3ccc(C)cc3)c(=O)n(C)c2=O)cc1`, the activity change, negative = inhibition was -19.1% (inactive).

On to `CCc1ccc(NC(=O)CN2C(=O)C(c3ccccc3)=NC23CCCCCC3)cc1`, for which the activity change, negative = inhibition is -6.53% (inactive).

As for `Cc1cccc(Cn2c(SCc3ccc(C(=O)N4CCC(C)CC4)cc3)nc3ccncc32)c1`, the activity change, negative = inhibition was -18.5% (inactive).

Take `CCc1ccc(NC(=O)Cn2c(=O)n(CCC(=O)NCc3ccc4c(c3)OCO4)c(=O)c3ccccc32)cc1`: the activity change, negative = inhibition is 6.37% (inactive).

Take `COc1cc2[nH]c(=O)n(Cc3ccc(C(=O)NCc4ccc(C)cc4)cc3)c(=O)c2cc1OC`: the activity change, negative = inhibition was 1.6% (inactive).

Turning to `O=C(NCc1ccccc1CN1CCCC1)c1cccc(S(=O)(=O)Nc2ccc(F)cc2)c1`, the activity change, negative = inhibition is 2.42% (inactive).

As to `Cc1ccccc1C(=O)Nc1sc2c(c1C(=O)N1CCC(C)CC1)CCCC2`, the activity change, negative = inhibition is 5.36% (inactive).

As to `CCOc1ccc(CNC(=O)c2cc(-c3ccc(Cl)s3)nc3ccccc23)cc1`, the activity change, negative = inhibition is 13.1% (inactive).

Turning to `O=S(=O)(NCCCN1CCOCC1)c1ccc(F)c(Cl)c1`, the activity change, negative = inhibition is -34.6% (active).

Regarding `COc1ccc(CNC(=O)Cn2nnc(-c3ccc(S(C)(=O)=O)cc3)n2)cc1`, the activity change, negative = inhibition was 15.1% (inactive).
